# Data as given in PubChem BioAssay.
# Records with an inconclusive call do not appear. Calls of active or inactive are those of the source.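 The calls were made as follows, unless noted: active = efflux inhibition above 0.42, the validation set average plus 4 SD; inconclusive = no clear call, values can overlap the other calls; inactive = the rest.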
# Experiments:
# [1] = rapamycin-like changes in RPL19A-GFP expression – cell-based, S. cerevisiae, multiplex flow cytometry, primary screen (AID 1862; in the data active = percent of DMSO control GFP below about 86%;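 also: lower values mimic rapamycin by blocking the RPL19A rise seen in DMSO cells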); settings: S. cerevisiae RPL19A-GFP strain, flow cytometry fluorescence, 3 h; at 10 µM; stronger effect = lower value
# [2] = TOR pathway GLN3 branch reporter MEP2-GFP changes – S. cerevisiae, multiplex flow cytometry, primary screen (AID 1867;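 active = GFP response, as percent of the DMSO control, above the screen-wide mean plus 3 SD, about 139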;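 also: median GFP channel fluorescence of barcode-gated MEP2-GFP cells measured by flow cytometry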); settings: S. cerevisiae MEP2-GFP strain, 3 h, at 10 µM, stronger effect = higher value, 100% means same as DMSO wells
# [3] = TOR pathway RTG branch CIT2 reporter changes – S. cerevisiae, GFP fusion, multiplex flow cytometry, primary screen (AID 1870;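 active = percent response above a set limit, the screen-wide mean plus 3 SD, cut at about 130% in these data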;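 also: barcoded CIT2-GFP strain pooled with four other GFP strains with rapamycin as positive control; median GFP fluorescence per well over plate mean of DMSO wells so 100% = DMSO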); settings: S. cerevisiae CIT2-GFP expression, 3 h, at 10 µM, stronger effect = higher value
# [4] = TOR pathway LAP4-GFP level changes – S. cerevisiae, multiplex flow cytometry, primary screen (AID 1873;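 active = GFP signal, as percent of the solvent control, above the screen mean plus 3 SD, about 149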); settings: S. cerevisiae LAP4-GFP expression, 3 h, at 10 µM, stronger effect = higher value
# [5] = yeast AGP1-GFP level changes, GLN3 branch – cell-based, multiplex flow cytometry, S. cerevisiae, primary screen (AID 1887;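 active = GFP signal above the screen-wide mean plus 3 SD, that is over about 124.5% of the solvent control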;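 also: AGP1-GFP fusion strain of S. cerevisiae within a five-strain barcoded multiplex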); settings: 3 h, at 10 µM, stronger effect = higher value
# [6] = reduced mouse 2C T cell binding to pMHC/ICAM-1 vesicles – MLPCN validation set, flow cytometry, LFA-1/ICAM-1 modulator project, pilot screen (AID 2523;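 active = response below a set limit, under 55% cells CD8-positive and vesicle-bound, and CD8 cells' 90th-percentile brightness under 279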;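 as to vesicle binding response: mean PE anti-B7-1 fluorescence of CD8+ cells relative to row control; 100% = QL9-loaded vesicles with DMSO vehicle in the same plate row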); settings: 2C mouse CD8+ T cells, at 7 µM, stronger effect = lower value; double positive events: measured here: CD8+/vesicle+ event percentage
# [7] = target: Integrin beta-1 (Homo sapiens) + Integrin alpha-4 (Homo sapiens) (UniProt P13612+P05556); assay: alpha4beta1 integrin LIBS antibody binding reduction – U937 cells, HUTS-21 mAb, flow cytometry, validation set, VLA-4 allosteric modulator project, pilot screen (AID 2674;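 active = inhibition above 50%, about 3 SD of the validation set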;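 also: antibody binding induced by the VLA-4 ligand LDV present at three times its Kd; 0% = LDV ligand with antibody and no compound and 100% = antibody without LDV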); settings: HUTS-21 LIBS mAb binding, at 6.7 µM, stronger effect = higher value, binding induced by LDV ligand
# [8] = calorie-restriction mimetic ROS inhibitors, yeast – validation compound set, pilot screen (AID 2706;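 active = superoxide response below 65% of plate, a cut near 3 SD across the whole screen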;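 also: yeast exposed to compound for one week at 30 degrees C before staining; 100% = mean of all compound wells on the same plate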); settings: S. cerevisiae aging, superoxide DHE fluorescence; at 10 µM; stronger effect = lower value
# [9] = target: Beta-adrenergic receptor kinase 1 (Homo sapiens) (UniProt P25098); assay: GRK2 binders displacing RNA aptamer, biochemical, validation, human GRK2, bead flow cytometry (AID 488806;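 active = aptamer binding inhibition above 30%, about 3 SD of noise from non-fluorescent compounds; inactive = inhibition at or below 30%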); settings: bead-bound GRK2, FAM-aptamer displacement, at 10 µM, stronger effect = higher value
# [10] = target: Beta-2 adrenergic receptor (Homo sapiens) (UniProt P07550); assay: agonist-induced loss of surface beta2AR – cell-based, FAP fluorogen, flow cytometry, validation set, pilot screen (AID 504459;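 active = percent response above 42, roughly 3 SD of non-fluorescent test compounds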;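 also: agonist-driven loss of surface beta2AR via internalization measured by FAP dye flow cytometry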); settings: Am2.2-beta2AR cells, at 10 µM, stronger effect = higher value
# [11] = target: AP-2 complex subunit beta (Homo sapiens) (UniProt P63010); assay: beta-arrestin/AP2 interaction blockers – biochemical, validation set, GST-AP2 beads, flow cytometry, pilot screen (AID 504541;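 active = inhibition above 54%, about 3 SD of non-fluorescent compounds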;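 also: AP2 carries R879A mutation and is captured from E. coli lysate; bead-bound FITC arrestin peptide fluorescence measuring arrestin peptide binding to AP2; 0% = DMSO wells and 100% = excess unlabeled arrestin peptide control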); settings: FITC arrestin peptide, at 10 µM, stronger effect = higher value, AP2 beta2 appendage fragment, R879A mutant
# [12] = cytosolic pH regulators acting via V-ATPase – S. cerevisiae, pHLuorin, HTS validation (AID 504600; in the data active = response above about 15%;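 also: plate controls were DMSO for no effect and reference compound for full effect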); settings: V-ATPase proton transport, at 10 µM, stronger effect = higher value
# [13] = tested on: anti-desmoglein-3 scFv antibody binding to human DSG3; assay: blockers of pathogenic pemphigus antibody–desmoglein-3 binding – biochemical, validation compound set, bead-based, flow cytometry, pilot screen (AID 588368;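 active = binding below the plate cutoff, the plate median minus 3 SD, with a reading above zero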;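 also: signal is the median channel fluorescence of bead-bound GFP antibody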); settings: Protein G beads, DSG3-Fc, scFv-GFP binding, at 10 µM, stronger effect = lower value
# [14] = Nile Red efflux blockade in pump-expressing yeast – validation compound set, multiplex, phenotypic, pilot screen (AID 588506);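 also: Nile Red retained in cells so higher fluorescence means more efflux inhibition; 0 = negative control wells and 1 = enniatin B 25 µM full block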; settings: S. cerevisiae pump-expressing triplex, Nile Red efflux flow cytometry; at 10 µM; stronger effect = higher value; the pumps come from Candida albicans
# [15] = target: ATP-binding cassette sub-family B member 6 (Homo sapiens) (UniProt Q9NP58); assay: blockers of ABCB6-driven porphyrin uptake – K562-ABCB6 cells, flow cytometry, validation set, pilot screen (AID 588550;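 active = inhibition above the screen-wide mean plus 3 SD, about 51%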;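 also: 0% = DMSO wells and 100% = benzethonium chloride 70 µM positive control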); settings: K562-ABCB6 porphyrin accumulation, 1 h, at 10 µM, stronger effect = higher value
# [16] = AML differentiation inducers, ER-HoxA9 marrow cells – cell-based, GFP/MAC1 double positive, flow cytometry, validation set, primary screen (AID 588685;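 active = differentiation response of at least 50%, scaled between solvent and reference control, from cells with both markers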;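 also: compound exposure lasts four days before antibody staining and flow analysis; 0% = DMSO wells and 100% = 5 µM fulvestrant positive control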); settings: stronger effect = higher value, normalized: vehicle 0, fulvestrant 100
# Sequence of Integrin beta-1 (Homo sapiens) + Integrin alpha-4 (Homo sapiens) (P05556 whole entry, looked up): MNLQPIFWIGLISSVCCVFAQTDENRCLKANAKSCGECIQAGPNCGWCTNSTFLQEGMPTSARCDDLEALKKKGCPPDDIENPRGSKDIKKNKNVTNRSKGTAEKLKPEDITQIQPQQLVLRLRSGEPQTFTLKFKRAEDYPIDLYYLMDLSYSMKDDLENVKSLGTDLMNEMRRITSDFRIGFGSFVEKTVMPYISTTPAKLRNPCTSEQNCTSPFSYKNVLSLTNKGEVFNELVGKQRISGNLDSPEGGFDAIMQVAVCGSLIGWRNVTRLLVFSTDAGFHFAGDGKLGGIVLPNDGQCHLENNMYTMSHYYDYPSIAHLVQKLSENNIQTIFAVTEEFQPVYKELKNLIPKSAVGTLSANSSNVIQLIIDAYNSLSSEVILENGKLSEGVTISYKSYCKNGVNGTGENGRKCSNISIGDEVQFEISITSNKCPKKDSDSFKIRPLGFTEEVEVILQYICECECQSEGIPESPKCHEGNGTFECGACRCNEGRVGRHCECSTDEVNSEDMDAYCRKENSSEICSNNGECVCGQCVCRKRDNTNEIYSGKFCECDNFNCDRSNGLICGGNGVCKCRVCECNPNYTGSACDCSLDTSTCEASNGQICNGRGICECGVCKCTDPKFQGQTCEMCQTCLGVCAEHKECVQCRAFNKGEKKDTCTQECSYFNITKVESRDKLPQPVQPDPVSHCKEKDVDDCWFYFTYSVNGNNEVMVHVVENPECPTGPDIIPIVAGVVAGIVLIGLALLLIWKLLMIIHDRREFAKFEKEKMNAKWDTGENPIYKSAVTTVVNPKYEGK
# Sequence of Integrin beta-1 (Homo sapiens) + Integrin alpha-4 (Homo sapiens) (P13612 whole entry, looked up): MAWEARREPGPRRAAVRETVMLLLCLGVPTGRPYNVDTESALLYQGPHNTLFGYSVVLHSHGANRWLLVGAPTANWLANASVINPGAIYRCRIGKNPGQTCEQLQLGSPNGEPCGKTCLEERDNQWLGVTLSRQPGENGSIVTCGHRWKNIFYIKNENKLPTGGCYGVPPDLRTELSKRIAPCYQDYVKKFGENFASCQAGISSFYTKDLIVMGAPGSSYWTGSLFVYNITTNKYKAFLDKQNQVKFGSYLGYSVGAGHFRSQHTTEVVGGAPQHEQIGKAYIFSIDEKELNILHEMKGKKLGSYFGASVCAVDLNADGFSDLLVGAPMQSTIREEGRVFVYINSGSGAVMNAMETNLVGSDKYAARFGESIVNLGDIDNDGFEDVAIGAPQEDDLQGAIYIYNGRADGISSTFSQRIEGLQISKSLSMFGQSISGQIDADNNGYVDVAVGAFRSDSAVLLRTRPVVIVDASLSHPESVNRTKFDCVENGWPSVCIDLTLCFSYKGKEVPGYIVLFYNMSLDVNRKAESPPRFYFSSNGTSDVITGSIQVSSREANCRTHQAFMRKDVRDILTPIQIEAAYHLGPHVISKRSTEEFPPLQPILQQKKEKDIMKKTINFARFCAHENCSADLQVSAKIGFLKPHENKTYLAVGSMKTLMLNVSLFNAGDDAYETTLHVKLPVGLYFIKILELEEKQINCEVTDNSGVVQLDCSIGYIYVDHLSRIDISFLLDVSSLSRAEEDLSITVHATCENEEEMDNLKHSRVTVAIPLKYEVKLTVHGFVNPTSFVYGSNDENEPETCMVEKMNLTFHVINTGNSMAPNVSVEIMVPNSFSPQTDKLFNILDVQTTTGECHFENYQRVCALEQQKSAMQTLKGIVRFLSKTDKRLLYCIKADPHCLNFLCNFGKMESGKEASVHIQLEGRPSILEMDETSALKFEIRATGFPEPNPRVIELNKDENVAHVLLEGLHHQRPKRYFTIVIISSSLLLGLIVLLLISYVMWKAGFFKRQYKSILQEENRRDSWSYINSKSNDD
# Sequence of Beta-adrenergic receptor kinase 1 (Homo sapiens) (P25098 whole entry, looked up): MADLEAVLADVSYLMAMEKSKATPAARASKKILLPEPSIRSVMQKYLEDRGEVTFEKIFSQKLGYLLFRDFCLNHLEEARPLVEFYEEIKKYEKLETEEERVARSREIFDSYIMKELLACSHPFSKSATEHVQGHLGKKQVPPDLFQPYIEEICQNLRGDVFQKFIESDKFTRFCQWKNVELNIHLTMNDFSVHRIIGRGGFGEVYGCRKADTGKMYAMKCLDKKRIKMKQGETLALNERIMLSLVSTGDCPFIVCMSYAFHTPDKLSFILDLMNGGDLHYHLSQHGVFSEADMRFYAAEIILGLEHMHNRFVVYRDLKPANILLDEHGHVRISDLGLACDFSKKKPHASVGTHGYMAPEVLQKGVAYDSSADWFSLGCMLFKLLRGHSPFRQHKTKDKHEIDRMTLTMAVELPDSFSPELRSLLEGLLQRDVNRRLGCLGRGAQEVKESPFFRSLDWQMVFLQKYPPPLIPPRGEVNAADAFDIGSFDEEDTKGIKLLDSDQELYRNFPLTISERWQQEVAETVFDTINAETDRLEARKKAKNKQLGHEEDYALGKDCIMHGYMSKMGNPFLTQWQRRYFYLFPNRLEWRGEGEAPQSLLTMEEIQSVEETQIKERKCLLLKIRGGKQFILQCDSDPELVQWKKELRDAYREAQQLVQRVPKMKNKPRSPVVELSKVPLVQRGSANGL
# Sequence of Beta-2 adrenergic receptor (Homo sapiens) (P07550 whole entry, looked up): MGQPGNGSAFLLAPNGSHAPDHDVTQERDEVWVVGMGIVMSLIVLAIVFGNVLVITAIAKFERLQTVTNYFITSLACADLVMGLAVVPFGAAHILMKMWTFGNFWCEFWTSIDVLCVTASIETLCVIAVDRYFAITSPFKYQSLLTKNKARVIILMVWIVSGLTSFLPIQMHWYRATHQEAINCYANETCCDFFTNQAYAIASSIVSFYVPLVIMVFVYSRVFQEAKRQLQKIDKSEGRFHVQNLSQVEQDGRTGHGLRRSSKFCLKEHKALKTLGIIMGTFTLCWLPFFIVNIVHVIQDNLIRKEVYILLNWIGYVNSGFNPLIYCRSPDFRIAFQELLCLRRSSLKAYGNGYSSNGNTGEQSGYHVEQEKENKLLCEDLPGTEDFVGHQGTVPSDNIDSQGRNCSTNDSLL
# Sequence of AP-2 complex subunit beta (Homo sapiens) (P63010 whole entry, looked up, the tested form may be a part, one chain of several): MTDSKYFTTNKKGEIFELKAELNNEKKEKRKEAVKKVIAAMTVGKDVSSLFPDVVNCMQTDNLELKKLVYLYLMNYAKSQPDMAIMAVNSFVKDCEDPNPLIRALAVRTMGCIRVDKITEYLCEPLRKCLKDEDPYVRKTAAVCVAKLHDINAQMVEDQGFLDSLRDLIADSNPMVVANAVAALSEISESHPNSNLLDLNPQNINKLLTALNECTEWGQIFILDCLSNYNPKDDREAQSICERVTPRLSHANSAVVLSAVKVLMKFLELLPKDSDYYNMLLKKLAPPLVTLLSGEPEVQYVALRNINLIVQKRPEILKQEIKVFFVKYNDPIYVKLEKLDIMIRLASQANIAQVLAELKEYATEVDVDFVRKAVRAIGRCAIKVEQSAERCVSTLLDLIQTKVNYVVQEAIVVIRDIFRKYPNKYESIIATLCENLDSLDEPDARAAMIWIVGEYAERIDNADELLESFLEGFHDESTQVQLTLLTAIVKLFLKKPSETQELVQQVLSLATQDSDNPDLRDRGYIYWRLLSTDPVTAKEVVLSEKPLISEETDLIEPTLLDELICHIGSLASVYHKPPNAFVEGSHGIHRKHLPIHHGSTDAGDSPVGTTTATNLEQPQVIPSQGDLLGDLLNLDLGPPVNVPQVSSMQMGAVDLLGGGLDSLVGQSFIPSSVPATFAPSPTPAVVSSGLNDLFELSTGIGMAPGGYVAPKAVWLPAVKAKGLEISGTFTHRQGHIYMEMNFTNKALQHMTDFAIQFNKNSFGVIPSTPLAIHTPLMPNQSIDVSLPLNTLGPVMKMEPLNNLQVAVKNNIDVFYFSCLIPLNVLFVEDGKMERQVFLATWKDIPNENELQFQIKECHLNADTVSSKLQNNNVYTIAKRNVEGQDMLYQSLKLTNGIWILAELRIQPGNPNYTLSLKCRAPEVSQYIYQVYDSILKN
# Sequence of ATP-binding cassette sub-family B member 6 (Homo sapiens) (Q9NP58 whole entry, looked up): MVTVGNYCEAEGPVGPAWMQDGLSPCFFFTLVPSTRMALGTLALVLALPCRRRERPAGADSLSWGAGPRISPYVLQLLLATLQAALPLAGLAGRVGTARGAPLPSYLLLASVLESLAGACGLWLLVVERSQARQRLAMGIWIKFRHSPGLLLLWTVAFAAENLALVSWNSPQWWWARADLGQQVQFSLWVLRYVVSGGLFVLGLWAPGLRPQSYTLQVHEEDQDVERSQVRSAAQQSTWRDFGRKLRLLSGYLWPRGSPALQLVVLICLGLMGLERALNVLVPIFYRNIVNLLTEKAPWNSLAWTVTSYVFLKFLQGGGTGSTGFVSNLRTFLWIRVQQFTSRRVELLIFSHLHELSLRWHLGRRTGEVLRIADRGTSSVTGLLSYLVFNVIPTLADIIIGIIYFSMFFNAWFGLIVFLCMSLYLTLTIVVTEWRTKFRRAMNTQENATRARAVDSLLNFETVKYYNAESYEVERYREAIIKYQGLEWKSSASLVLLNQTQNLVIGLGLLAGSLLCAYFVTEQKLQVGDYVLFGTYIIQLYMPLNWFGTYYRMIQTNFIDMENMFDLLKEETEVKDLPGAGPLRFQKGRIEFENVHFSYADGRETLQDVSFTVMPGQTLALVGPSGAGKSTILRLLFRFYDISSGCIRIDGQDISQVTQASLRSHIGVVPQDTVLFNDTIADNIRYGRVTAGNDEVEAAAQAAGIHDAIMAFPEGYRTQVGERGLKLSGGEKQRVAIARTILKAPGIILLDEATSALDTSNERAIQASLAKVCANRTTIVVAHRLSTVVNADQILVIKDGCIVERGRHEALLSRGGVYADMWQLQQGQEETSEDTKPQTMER
SMILES,percent of DMSO control GFP [1],GFP response vs DMSO [2],percent response of DMSO control [3],GFP response vs DMSO [4],"GFP response, % of DMSO [5]",double positive events [6] [%],vesicle binding response [6],inhibition [7],superoxide response (% of plate) [8],aptamer binding inhibition [9],response [10],inhibition [11],response [12],binding (% of control) [13],efflux inhibition (fraction of control) [14],inhibition [15],differentiation response [16]
NC(=O)c1ncn([C@@H]2O[C@H](CO)[C@@H](O)[C@H]2O)c1O,101% (inactive),103% (inactive),96.7% (inactive),108% (inactive),98% (inactive),55.9,164% (inactive),-16.8% (inactive),109% (inactive),1% (inactive),3.75% (inactive),-16.1% (inactive),-4.18% (inactive),98.7% (inactive),-0.21 (inactive),3% (inactive),-15.2% (inactive)
Cc1ccsc1C1NC(=O)c2ccccc2N1 (stereo not drawn),103% (inactive),95.2% (inactive),94.8% (inactive),93.1% (inactive),93.8% (inactive),59.5,266% (inactive),0.94% (inactive),102% (inactive),1% (inactive),-6.32% (inactive),-5.8% (inactive),-1.97% (inactive),97.6% (inactive),-0.28 (inactive),6% (inactive),-15.2% (inactive)
CN(C)CC/C=C1\c2ccccc2Sc2ccc(Cl)cc21,104% (inactive),110% (inactive),103% (inactive),106% (inactive),106% (inactive),64.5,157% (inactive),9.63% (inactive),88.7% (inactive),-5% (inactive),19.9% (inactive),54.9% (active),-15.9% (inactive),106% (inactive),0.08 (inactive),9% (inactive),-17.7% (inactive)
C=CCOC(=O)C1=C(C)NC(=O)NC1/C=C/c1ccccc1OC (stereo not drawn),100% (inactive),101% (inactive),103% (inactive),103% (inactive),108% (inactive),57.9,97% (inactive),-1.09% (inactive),115% (inactive),1% (inactive),-4.89% (inactive),-14.7% (inactive),6.85% (inactive),106% (inactive),-0.03 (inactive),9% (inactive),-1.65% (inactive)
N/C(=N\OC(=O)CCCOc1ccc(Cl)cc1Cl)c1ccncc1,96.4% (inactive),110% (inactive),108% (inactive),118% (inactive),92.4% (inactive),56.8,142% (inactive),4.27% (inactive),103% (inactive),-1% (inactive),-12.7% (inactive),3.28% (inactive),-3.36% (inactive),102% (inactive),-0.005 (inactive),-7% (inactive),4.2% (inactive)
Cc1ccnc(NS(=O)(=O)c2ccc(N)cc2)n1,102% (inactive),99.7% (inactive),106% (inactive),102% (inactive),111% (inactive),63.6,203% (inactive),19% (inactive),92.2% (inactive),-1% (inactive),5.51% (inactive),-0.12% (inactive),-1.12% (inactive),94% (inactive),-0.3 (inactive),-3% (inactive),1.28% (inactive)
CN(C)CCN(Cc1ccc(Cl)cc1)c1ccccn1,107% (inactive),112% (inactive),114% (inactive),114% (inactive),118% (inactive),61.2,125% (inactive),0.25% (inactive),96% (inactive),-4% (inactive),-7.41% (inactive),54.2% (active),-5.25% (inactive),97.3% (inactive),0.37 (inactive),8% (inactive),-19.2% (inactive)
COc1cc(C(=O)OCCn2c(=O)c3c(ncn3CCN(C)C)n(C)c2=O)cc(OC)c1OC,106% (inactive),103% (inactive),101% (inactive),112% (inactive),117% (inactive),62.6,156% (inactive),4.84% (inactive),115% (inactive),6% (inactive),-24.2% (inactive),-2.34% (inactive),-26.2% (inactive),112% (inactive),-0.13 (inactive),9% (inactive),-6.96% (inactive)
NC(=O)C1CCCNC1 (stereo not drawn),106% (inactive),98.7% (inactive),109% (inactive),98% (inactive),105% (inactive),75.5,302% (inactive),1.59% (inactive),104% (inactive),-2% (inactive),7.03% (inactive),0.42% (inactive),-3.07% (inactive),103% (inactive),0.11 (inactive),10% (inactive),8.59% (inactive)
Cc1cc(O)c2/c(=N\N)c(-c3csc(C)n3)coc2c1,105% (inactive),107% (inactive),102% (inactive),106% (inactive),110% (inactive),56.7,96.1% (inactive),5.61% (inactive),102% (inactive),3% (inactive),2.22% (inactive),-8.85% (inactive),-3.38% (inactive),99.8% (inactive),-0.16 (inactive),3% (inactive),-0.18% (inactive)
CC1(C)CC(NC(=O)C23CCC(C)(C(=O)C2=O)C3(C)C)CC(C)(C)N1 (stereo not drawn),99% (inactive),112% (inactive),88.2% (inactive),116% (inactive),99.2% (inactive),65.1,166% (inactive),10.5% (inactive),96.1% (inactive),3% (inactive),-4.74% (inactive),-0.24% (inactive),6.45% (inactive),99.7% (inactive),0.19 (inactive),13% (inactive),12% (inactive)
Cc1oc2c(O)c(O)ccc2c(=O)c1-c1ccccc1,87.8% (inactive),107% (inactive),106% (inactive),74.3% (inactive),90.8% (inactive),59.4,119% (inactive),-1.3% (inactive),110% (inactive),3% (inactive),-8.83% (inactive),-5.67% (inactive),-1.26% (inactive),107% (inactive),0.45 (active),9% (inactive),-2.46% (inactive)
C#C[C@]1(O)CC[C@H]2[C@@H]3CCc4cc(OC5CCCC5)ccc4[C@H]3CC[C@@]21C,101% (inactive),104% (inactive),88.6% (inactive),126% (inactive),113% (inactive),62.7,213% (inactive),14.2% (inactive),97.7% (inactive),-1% (inactive),-9.24% (inactive),-1.15% (inactive),6.88% (inactive),105% (inactive),0.38 (inactive),3% (inactive),0% (inactive)
CCc1ccc2oc(=O)cc(CN3CCC(C)CC3)c2c1,95% (inactive),104% (inactive),95.8% (inactive),123% (inactive),95.8% (inactive),53.7,178% (inactive),-18.2% (inactive),98.9% (inactive),0% (inactive),13.8% (inactive),-0.51% (inactive),85.2% (active),103% (inactive),-0.06 (inactive),-5% (inactive),-12% (inactive)
CC(/C=C1\SC(=O)N(CCCC(=O)O)C1=O)=C\c1ccccc1,105% (inactive),103% (inactive),99% (inactive),124% (inactive),99.3% (inactive),59.5,161% (inactive),12.5% (inactive),112% (inactive),2% (inactive),-6.06% (inactive),37.2% (inactive),-1.36% (inactive),101% (inactive),0 (inactive),0% (inactive),12.8% (inactive)
COc1ccccc1N=CC1=C(O)CC(c2ccccc2)CC1=O (stereo not drawn),92.6% (inactive),111% (inactive),96.6% (inactive),82.5% (inactive),88.9% (inactive),64.4,153% (inactive),-36.2% (inactive),95.6% (inactive),2% (inactive),1.28% (inactive),-4.2% (inactive),4.13% (inactive),103% (inactive),-0.24 (inactive),12% (inactive),2.46% (inactive)
COc1ccc(OCc2cccc(C(=O)NN)c2)cc1,94.8% (inactive),97.4% (inactive),105% (inactive),98.2% (inactive),86.3% (inactive),59.7,167% (inactive),-8.62% (inactive),98.7% (inactive),8% (inactive),11.1% (inactive),-3.59% (inactive),-1.43% (inactive),103% (inactive),-0.28 (inactive),3% (inactive),-13.6% (inactive)
CCn1c(C)cc2c(c1=O)C(c1ccccc1)C(C(=O)OC)=C(N)O2 (stereo not drawn),102% (inactive),105% (inactive),98.3% (inactive),108% (inactive),111% (inactive),58.8,167% (inactive),18.5% (inactive),108% (inactive),4% (inactive),-32.4% (inactive),1.11% (inactive),-16.3% (inactive),102% (inactive),0.04 (inactive),7% (inactive),4.86% (inactive)
COc1ccc(-c2cc(=Nc3ccc(C)cc3)c3ccccc3o2)cc1,97.3% (inactive),106% (inactive),93.8% (inactive),132% (inactive),104% (inactive),60.2,195% (inactive),16.8% (inactive),99.5% (inactive),0% (inactive),-21.4% (inactive),-0.02% (inactive),7.52% (inactive),97.3% (inactive),-0.04 (inactive),5% (inactive),-9.91% (inactive)
